Most compounds without a hit are left out; they make up all but 6.2% or so of the library.
KB-3-1 cytotox – KB-3-1 parental cell cytotoxicity; KB-3-1 viability, CellTiter-Glo ATP luminescence, 72 h; Potency, µM (doses to about 46.1 µM), actives largely listed as cytotoxic; 1.4% of 400,000 active; also: % is scaled to controls: 0 for no effect and ±100 for the full control effect; nearly all actives have a fitted effect of over 60% in size
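Using CellTiter-Glo luminescence, growth of non-resistant KB-3-1 adenocarcinoma cells is assessed 72 h after pin-tool compound addition at 37 °C. Normalized responses across the concentration series yield fitted curves.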
KB-V1 cytotox – kills drug-selected multidrug resistant KB-V1 cells; KB-V1 MDR cells viability, CellTiter-Glo, 72 h; Potency, µM (doses to about 46.1 µM), usual class: cytotoxic; 3.4% of 400,000 active; AID 1347076; also: % is scaled to controls: 0 for no effect and ±100 for the full control effect; nearly all actives have a fitted effect of over 60% in size
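Following 72 h at 37 degrees C with compound, KB-V1 cell viability was read by CellTiter-Glo luminescence, medium being phenol-red-free DMEM plus 10% FBS; concentration-response parameters came from normalized, curve-fitted qHTS data.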
S2 tox – viability counter-screen for ATXN expression inhibitors | S2 cells (HEK-293 line with an ATXN2-luciferase reporter) viability, CellTiter-Fluor protease fluorescence, 24 h | Potency, µM (titrated, usually from 56.7 µM), hits mostly cytotoxic | 0.49% of 400,000 active; also: nearly all actives have a fitted effect of over 40% in size
ATXN2 expr inh – ATXN2 expression inhibition | HEK-293 ATXN2-luciferase reporter, luminescence, 24 h | Potency, µM (titrated, usually from 57 µM), without a hit: at the highest dose activity change, negative = inhibition, actives largely listed as inhibitors | 0.72% of 360,000 active | AID 1745845; also: % is scaled to controls: 0 for no effect and ±100 for the full control effect; nearly all actives have a fitted effect of over 55% in size
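qHTS (up to 57 uM final) was run with 24 h compound exposure of reporter cells at 37 °C. Each well was multiplexed: SteadyGlo luminescence measured ATXN2-luciferase expression after a fluorogenic Gly-Phe-AFC viability readout (25 uM final).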
HT1080-NT tox – kills 2HG-producing HT-1080-NT fibrosarcoma cells. HT-1080-NT fibrosarcoma viability, CellTiter-Glo ATP luminescence, 48 h. Potency, µM (highest dose often 46.1 µM), for the others: top-dose activity, negative = less viability, most hits filed as cytotoxic. 1.6% of 360,000 active;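 also: NT is the 2HG producing partner of a matched IDH1 knockdown line; 0% = DMSO-treated cells and -100% = media-only wells without cells; nearly all actives have a fitted effect of over 55% in size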
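Read-out is CellTiter-Glo luminescence after 10 minutes at room temperature, following 48 hours' compound treatment of HT-1080-NT cells (750 cells/well, RPMI, 5% FBS, 37 degrees C).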
HT1080 IDH1KD tx – toxicity to HT-1080 IDH1 knockdown cells (counter line). HT-1080 IDH1 knockdown viability, ATP luminescence, 48 h. Potency, µM (series often up to 46.1 µM), for the others: at the top dose activity, negative = toxicity, hits mostly cytotoxic. 2% of 360,000 active. AID 686971;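 also: 0% = DMSO wells and -100% = cell-free medium wells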
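IDH1KD HT-1080 cells, 750/well, RPMI + 5% FBS; compound pinned after 2 h settling; 48 h, 37 °C; CellTiter-Glo luminescence; % activity normalised to DMSO and no-cell wells; curves fitted, classed by r2 and efficacy.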
Numbers without * were called inactive; i = inactive; ? = inconclusive; nt = not tested or not shown; ! = not confirmed by another sample. Calls follow the shape of the dose curve; as a rule, active = well fitted curve in the direction sought with a large enough effect; inconclusive = small, poorly fitted or top-dose-only effect, or another doubt; inactive = no such curve, though single readings can be large; an effect the other way counts as inactive or inconclusive. Potency is read from the fitted curve at half-maximal effect.

SMILES | KB-3-1 cytotox | KB-V1 cytotox | S2 tox | ATXN2 expr inh | HT1080-NT tox | HT1080 IDH1KD tx
COc1ccccc1CNc1ccc(-c2nc(-c3cccnc3)no2)cc1[N+](=O)[O-] | i | i | i | 11% | nt | nt
CCOc1cc(CNc2ccc3c(c2)OCCO3)cc(Br)c1OCC | 5.2µM* | 2.6µM* | i | 2% | 1.8µM* | 2.3µM*
Cc1cc2ccccc2n1CCNC(=O)c1ccccc1F | i | i | i | 10% | nt | nt
C[C@@]12C(=O)Nc3ccc(Br)cc3C(=O)N1[C@H]1c3cc(Br)ccc3OC[C@@H]1[C@@H]2c1ccccc1 | i | i | i | -13% | ? | -18%
COc1cc(NS(=O)(=O)c2ccc(C)c(C)c2)c(OC)cc1Cl | ? | 18µM* | i | -2% | -11% | -17%
O=C(Nc1nc(-c2ccccn2)cs1)c1cc(Cl)ccc1[N+](=O)[O-] | i | ? | i | 7.5µM* | ? | ?
COc1ccc(S(=O)(=O)N2CCN(C)CC2)cc1 | i | i | i | -18% | 1% | 1%
COc1ccc(Cl)cc1C(=O)NCCN(C)C | i | i | i | -6% | -2% | -12%
COc1ccc(C2CC(c3ccc4ccccc4c3)=NN2C(=O)CN2CCC(C(N)=O)CC2)cc1 (stereo not given) | ? | i | i | 10% | ? | ?
Cc1noc(C)c1CSCC(=O)N(C)CC(=O)Nc1ccc(Cl)c(C(F)(F)F)c1 | i | i | i | -11% | -14% | 0%
Cc1nc(-c2cccc(NC(=O)Nc3ccc([N+](=O)[O-])cc3)c2)no1 | ? | i | i | 13µM* | nt | nt
CCOc1ccc(Br)cc1CC(=O)O | i | i | i | -12% | 6% | 8%
CC(C)(C)COc1ccc(-n2cc(C(=O)O)cn2)cc1C#N | nt | nt | nt | 103% | nt | nt
O=C(c1ccccc1Br)N(Cc1ccco1)C1CCS(=O)(=O)C1 (stereo not given) | i | i | i | 3% | nt | nt
Cc1nc(NC(=O)c2cccc(-c3cc4ccccc4oc3=O)c2)ccc1Br | ? | ? | ? | -26% | 20% | 8%
CCOC(=O)C1=C(C)Nc2ncnn2C1c1cc(Br)ccc1F (stereo not given) | ? | 21µM* | i | -20% | -8% | ?
COc1cc(C(=O)Oc2cccc(/C=N/NC(=O)c3cccnc3)c2)cc(OC)c1OC | i | i | i | 2% | ? | 18µM*
CCC1CN(CCNC(=O)c2scc3c2OCCO3)Cc2cc(OC)ccc2O1 (stereo not given) | nt | nt | i | nt | nt | nt
Cc1cccc(-n2c(SCC(=O)NCc3ccco3)nc3ccccc3c2=O)c1 | i | 10µM* | i | -9% | -22% | ?
O=C1CC(=Nc2ccccc2)NN1c1ccccc1 | ? | i | ? | -19% | 18µM* | ?
CC(C)C(NC(=O)c1ccccc1)C(=O)OCc1cc([N+](=O)[O-])cc2c1OCOC2 (stereo not given) | i | i | i | nt | -2% | -8%
O=C(Cc1ccc(OCCCc2ccccc2)cc1)NO | i | i | nt | nt | nt | nt
O=c1c2ccccc2nnn1CSc1ccc2c(c1)OCCO2 | i | 23µM* | i | 19% | -2% | -10%

High-throughput results: PubChem, National Center for Advancing Translational Sciences (NCATS)
